For test [1], the system named is Aerobactin synthetase IucA (Klebsiella pneumoniae). As to the kind of experiment: IucA aerobactin synthetase inhibitors, biochemical, Tocris library, absorbance (AID 1345561).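 Further: 100% = enzyme without compound and 0% = no enzyme.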 To be noted: purified IucA enzyme assay, absorbance (OD) read-out; stronger effect = lower value;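 tested at 8 µM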.
Test [2] is described as follows: sensitizers of A549 cells to miR-34 induction, primary screen, imaging, A549 dox-inducible miR-34, nuclei and caspase counts (AID 1347080;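 active means compounds whose cell count with miR-34 switched on is under 0.7 times the count with it off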). To be noted: A549 miR-34 inducible, Hoechst nuclei count, 48 h.
Test [3] can be described thus: viability rescue of complex I mutant cybrids, primary screen, cell-based, galactose medium, ATP luminescence (AID 1645843;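 active means z-score of at least 1.8 in each of two replicates, scored against plate mean and spread of sample wells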;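 further: positive z means more ATP and so rescue of galactose-driven cybrid death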). Conditions: complex I mutant cybrid cells, 72 h, stronger effect = higher value.
Test [4] can be described thus: hESC survival regulators, cell-based (AID 493140).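 Further: cells exposed to compounds for four days before counting.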 Conditions: human embryonic stem cell survival screen; stronger effect = higher value.
Test [5] is described as follows: circadian clock period modulators, cell-based, LOPAC library, luminescence reporter (AID 2774).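 Further: values are relative to mean of DMSO wells on each plate.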 To be noted: circadian reporter cells, at 7 µM, actives lie on both sides.
Test [6] deals with Hepatitis C virus NS3 helicase. As to the kind of experiment: HCV NS3 helicase inhibitors, primary screen, biochemical, fluorescence polarization, LOPAC1280 library (AID 687035; in the data active means inhibition above about 37%). Conditions: Purified HCV NS3 helicase, Cy5-dT15 ssDNA binding fluorescence polarization; stronger effect = higher value; concentration not given here. A general note: Polarisation of emitted light reports the rotation of a fluorescent probe.

Test [7] can be described thus: Cy5 fluorescence quenching or enhancement artefacts, artefact control for HCV NS3 helicase inhibitor project, biochemical, LOPAC1280 (AID 687037). To be noted: Cy5-DNA-NS3h complex fluorescence interference counterscreen. (In general: The purpose of a counterscreen is to sort out artefacts and off-target activity.)
A short description of test [8]: inhibitors of Cryptococcus chitosan production, flow cytometry, Cibacron Brilliant Red staining (AID 1347148).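 Further: compound exposure lasted three days at 37 degrees C.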 To be noted: Cryptococcus neoformans chitosan, stronger effect = lower value; at 10 µM unless noted. (Flow cytometry measures light scatter and fluorescence of single cells or particles in a stream.)
Test [9] in a line: phospholipid biosynthesis inhibitors in animal cells, primary screen, cell-based, LOPAC library, screen 4 (AID 1347384). To be noted: phospholipid biosynthesis inhibition screen, at 10 µM.
The nature of test [10]: survival rescue of mitochondrial mutant cells in low glucose, primary screen, MELAS cybrids, Rieske KO mouse fibroblasts, CellTiter-Glo (AID 1508586;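 active means mean z-score across replicates of 1.96 or higher in either the MELAS or the Rieske mutant cell line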;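 further: z relative to plate mean and SD of compound and empty wells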).
Setting [11] is: stronger effect = lower value, cell number ratio, induced over uninduced.
Where [12] appears, read: measured here: relative caspase fold change +Dox/-Dox.
Setting [13] is: measured here: total cells with miR-34 induction, stronger effect = lower value.
The mark [14] stands for this setting: measured here: total cells without miR-34 induction.

Where “and” joins values, the source holds several entries; their conditions need not be identical. Equal values may be shown once. Calls of active or inactive are those of the source. Unless noted, how the calls were made is not given here.

As to `Cc1ccc2c(c1)C(=O)C1(O)CCN(c3ccccc3)C1=N2` (stereo unspecified), in test [1], the remaining activity – broadly, the signal under treatment as a percentage of the control signal – is 119% (inactive). The fold change in [2] (setting [11]) is 0.944 (inactive) and 1.14 (inactive) and 0.93 (inactive); in test [2] (setting [12]), 1.39 and 0.747 and 0.79. Also, the cell count is 2140 and 6710 and 5140 in test [2] (setting [13]); 2270 and 5900 and 5530 in [2] (setting [14]). Also, the z-score in [3] was 0.035 (inactive).

Take `O=C(O)CCC/C=C\C[C@@H]1[C@@H](/C=C/[C@@H](O)COc2cccc(Cl)c2)[C@H](O)C[C@@H]1O`: the survival in test [4] is 113 (inactive). Also, the remaining activity in [1] is 110% (inactive). For the same molecule, the fold change in test [2] (setting [11]) was 0.943 (inactive) and 0.93 (inactive) and 0.921 (inactive); in [2] (setting [12]), 1.66 and 1.25 and 1.86. Moreover, the cell count was 5470 and 5960 and 8580 in test [2] (setting [13]); 5810 and 6400 and 9320 in [2] (setting [14]). Also, in test [3], the z-score is -0.155 (inactive).

As to `CC[N+](CC)(CC)CC(=O)Nc1c(C)cccc1C`, in test [5], the period change was 0.065 h (inactive). Besides, in [6], the inhibition – broadly, the relative decrease from the control value, in per cent – is -2% (inactive). Also, the fluorescence ratio (interference) in [7] is 1 (inactive). Also, the remaining activity in [1] is 100% (inactive) and 106% (inactive). In addition, the fold fluorescence in test [8] is 6.95 [at 145.6 µM] (inactive). Further, the call in [9] was inactive. In addition, the z-score in test [3] was 0.42 (inactive) and 1.23 (inactive) and 0.065 (inactive).

`CC1(C)CCC(C)(C)c2cc(C(=O)Nc3ccc(C(=O)O)cc3)ccc21`: the survival in test [4] is 83.8 (inactive). For the same molecule, the cell count was 5520 and 7570 in test [2] (setting [13]); 5900 and 8080 in test [2] (setting [14]). Besides, the z-score in test [3] was 1.25 (inactive).

`COc1ccc(CCCOC(Cn2ccnc2)c2ccc(OC)cc2)cc1` (stereo unspecified): in [1], the remaining activity is 113% (inactive). In addition, the fold change is 1.01 (inactive) and 1.05 (inactive) in [2] (setting [11]); 1.53 and 0.475 and 0.778 in test [2] (setting [12]). Besides, the cell count in test [2] (setting [13]) was 1590 and 4390 and 2690; in test [2] (setting [14]) it was 1570 and 4170 and 2650. The z-score in [3] is -0.775 (inactive).

`C/C(=C\c1ccc(C(=O)O)cc1)c1ccc2c(c1)C(C)(C)CCC2(C)C`: the period change in test [5] is 0.4 h (inactive). For the same molecule, the survival in test [4] is 85.2 (inactive). Further, in test [6], the inhibition is 0% (inactive). In addition, the cell count in test [2] (setting [13]) is 6410 and 5680 and 8680; in test [2] (setting [14]) it was 6200 and 5870 and 8620. The call in test [9] was inactive. The z-score in [3] was 1.45 (inactive) and 1.6 (inactive).

Take `CC(C)(C)c1ccc(/C=C/C(=O)Nc2ccc3c(c2)OCCO3)cc1`: the inhibition in test [6] is -1% (inactive). The fluorescence ratio (interference) in test [7] is 1 (inactive). For the same molecule, the remaining activity in test [1] is 109% (inactive). The fold change in test [2] (setting [11]) was 1.15 (inactive) and 1.27 (inactive); in [2] (setting [12]), 0.847 and 0.54. The cell count was 4930 and 3950 in [2] (setting [13]); 4270 and 3100 in test [2] (setting [14]). Besides, the molecule was classed as inactive in [9]. For the same molecule, the z-score in [3] is -1.38 (inactive) and -0.7 (inactive).

As for `Oc1cc2c(cc1O)CN(C(=S)NCCc1ccc(Cl)cc1)CCC2`, in test [5], the period change was 0.035 h (inactive). Besides, in [6], the inhibition was 0% (inactive). Moreover, in [7], the fluorescence ratio (interference) is 1 (inactive). In addition, the remaining activity in test [1] was 72.4% (inactive). Also, the fold fluorescence in [8] was 5.63 [at 132.7 µM] (inactive). The outcome in test [9] was inactive. In addition, the z-score in [3] is -0.99 (inactive) and -1.23 (inactive).

`CCc1ccc2c(-c3cccc(Cl)c3)nc(=O)n(CC)c2n1`: the inhibition in test [6] is -2% (inactive). In test [7], the fluorescence ratio (interference) is 1 (inactive). Besides, the remaining activity in test [1] was 124% (inactive). Further, the fold change in test [2] (setting [11]) was 1.11 (inactive) and 0.913 (inactive); in test [2] (setting [12]), 1.55 and 0.664. In addition, the cell count was 9380 and 8340 in test [2] (setting [13]); 8460 and 9140 in [2] (setting [14]). In addition, the result in [9] was inactive. Moreover, the z-score in test [3] was 1.02 (inactive) and -0.175 (inactive).

Consider `CCCCCCCCCCC(C)(C)C(=O)Nc1c(OC)cc(OC)cc1OC`, for which the inhibition in [6] is -1% (inactive). For the same molecule, the fluorescence ratio (interference) in [7] is 1 (inactive). Besides, the remaining activity in test [1] was 89.7% (inactive). Also, the fold change in test [2] (setting [11]) is 1.03 (inactive) and 0.876 (inactive); in test [2] (setting [12]), 2.03 and 1.56. Moreover, the cell count was 8990 and 6930 in [2] (setting [13]); 8710 and 7910 in test [2] (setting [14]). Also, the outcome in [9] was inactive. The z-score in test [3] was -1.29 (inactive) and -0.7 (inactive).

As for `Cc1ccc([N+](=O)[O-])cc1S(=O)(=O)N(C)C`, the inhibition in test [6] is 0% (inactive). Further, the fluorescence ratio (interference) in test [7] was 1 (inactive). The remaining activity in [1] is 93.4% (inactive). The fold change is 0.957 (inactive) and 0.856 (inactive) in [2] (setting [11]); 1.62 and 1.47 in test [2] (setting [12]). Also, the cell count is 9070 and 7620 in test [2] (setting [13]); 9480 and 8900 in [2] (setting [14]). In addition, the molecule was called inactive in [9]. In addition, the z-score in [3] is 0.32 (inactive) and -0.31 (inactive).

With `CC#CCOC(=O)c1c(C)nc2sc3c(c2c1N)CCC(O)C3` (stereo unspecified), in test [5], the period change was -0.09 h (inactive). Besides, the inhibition in test [6] is -3% (inactive). Further, the fluorescence ratio (interference) in [7] is 1 (inactive). Besides, the remaining activity in test [1] is 102% (inactive). Moreover, the fold change in test [2] (setting [11]) is 0.861 (inactive) and 0.824 (inactive); in test [2] (setting [12]), 0.901 and 1. The cell count was 7740 and 5720 in [2] (setting [13]); 8990 and 6940 in test [2] (setting [14]). The molecule was called inactive in test [9]. The z-score in test [3] was -1.22 (inactive) and -0.71 (inactive).

For the molecule `O=[N+]([O-])c1cccc2c(Br)[nH]nc12`, the period change in test [5] was -0.085 h (inactive). The inhibition in test [6] is -1% (inactive). In addition, the fluorescence ratio (interference) in [7] was 0.9 (inactive). Moreover, the remaining activity in test [1] was 94.1% (inactive). In addition, the fold fluorescence in test [8] is 16.8 [at 206.6 µM] (inactive). In test [9], the molecule was called inactive. Also, the z-score in [3] is 1.04 (inactive) and -0.23 (inactive).

For the molecule `CCCCCCCCc1ccc(-c2ccc(C(=O)O)cc2)cc1`, in test [6], the inhibition was 0% (inactive). The fluorescence ratio (interference) in test [7] was 1 (inactive). In test [1], the remaining activity was 95.4% (inactive). Also, the fold change in [2] (setting [11]) is 0.939 (inactive) and 0.915 (inactive); in test [2] (setting [12]), 0.89 and 1.73. For the same molecule, the cell count in [2] (setting [13]) is 8400 and 8360; in test [2] (setting [14]) it was 8950 and 9140. Also, the result in test [9] was inactive. Besides, the z-score in test [3] is 0.205 (inactive) and -0.145 (inactive).

Consider `O=S(=O)(c1ccccc1)N(CC(F)(F)F)c1ccc(C(O)(C(F)(F)F)C(F)(F)F)cc1`, for which, in test [1], the remaining activity was 101% (inactive). In addition, the fold change is 0.946 (inactive) and 1.36 (inactive) and 0.863 (inactive) in [2] (setting [11]); 0.813 and 0.647 and 1.59 in test [2] (setting [12]). Moreover, the cell count is 5490 and 6260 and 4300 in [2] (setting [13]); 5810 and 4590 and 4980 in [2] (setting [14]). The z-score in test [10] (MELAS cybrid survival, CellTiter-Glo 48 h, stronger effect = higher value) was -0.346 (inactive); in [10] (Rieske KO mouse fibroblast survival, CellTiter-Glo 72 h) it was -0.159; in [3], -0.605 (inactive).

Turning to `Oc1cc2c(c(Cl)c1O)CCNCC2c1ccccc1` (stereo unspecified), the period change in test [5] is 0.11 h (inactive). Moreover, the fluorescence ratio (interference) in [7] is 0.6 (active). The remaining activity in test [1] was 120% (inactive). For the same molecule, the fold change in [2] (setting [11]) is 1.3 (inactive) and 0.885 (inactive); in test [2] (setting [12]) it was 0.646 and 0.88. Further, the cell count in test [2] (setting [13]) was 5030 and 5850; in test [2] (setting [14]) it was 3880 and 6610. The molecule was called inactive in test [9]. Further, in test [3], the z-score is 0.1 (inactive) and -0.405 (inactive).

In the case of `Cn1cnc2c(NCc3ccccc3)nc(NCCO)nc21`, the period change in test [5] was 0.235 h (inactive). Further, the survival in test [4] was 92.8 (inactive). In addition, the inhibition in test [6] is -2% (inactive). The fluorescence ratio (interference) in [7] was 0.9 (inactive). In [1], the remaining activity is 120% (inactive). Further, the fold fluorescence in test [8] is 4.59 [at 167.6 µM] (inactive). The molecule was classed as inactive in test [9]. Besides, the z-score in [3] was 0.355 (inactive) and 0.005 (inactive).

The values above are taken from PubChem BioAssay.
